TDP-43 rescue – TDP-43 toxicity inhibition in yeast | yeast TDP-43 toxicity rescue, BacTiter-Glo growth, 24 h | Potency, µM (series often up to 46.1 µM), hits mostly activators | 0.45% of 45,000 active; active = well fitted activation curve with a large enough effect; note: 0% is about no effect; nearly all actives have a fitted effect of over 55% in size
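TDP-43-expressing yeast, pregrown in raffinose, seeded at OD600 0.02 in galactose medium with compound for 24 hr at 30 deg C. Growth read by BacTiter-Glo luminescence, so rescue of toxicity appears as activation.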
Starred values were filed as active, the others as inactive; i = inactive. Only a selection was taken, and hits are over-represented in it overall. Potency is the fitted concentration of half-maximal effect.

SMILES	TDP-43 rescue
COc1ccccc1-c1ccc2c(c1)C(C)(Cc1ccc(Cl)c(Cl)c1)C(=O)N2 (centres undefined)	i
CCN1CCN(c2ccc(S(=O)(=O)N3CCOCC3)cc2N)CC1	i
O=C(NCC(=O)N1CCN(c2ncccn2)CC1)c1ccccc1OC(F)F	i
CCOC(=O)C1CCN(C(=O)CNC(=O)c2nn(-c3ccc(OC)c(OC)c3)c(=O)c3ccccc23)CC1	i
CCCCOC(=O)/C=C/c1ccc(OC(=O)OC)c(OC(=O)OC)c1	i
COc1cccc(N2CCN(C(=O)c3ccc(CS(=O)c4ccc(C)cc4)o3)CC2)c1 (centres undefined)	i
O=C(N/N=C/c1ccc(O)c(O)c1)NC12CC3CC(CC(C3)C1)C2	i
COCCCn1c(=N)c(C(=O)NCc2cccnc2)cc2c(=O)n3cccc(C)c3nc21	i
O=C(O)c1ccccc1C(=O)Nc1ccc(S(=O)(=O)N2CCCC2)cc1	i
Cc1nc([N+](=O)[O-])c(C(=O)OCc2ccccc2)n1C	i
OC(c1ccccc1)c1ncc(-c2cccc(OCc3ccccc3)c2)[nH]1 (centres undefined)	i
CCc1ccc(N(C(=O)c2snc(C(N)=O)c2N)C(C(=O)NCC2CCCO2)c2ccco2)cc1 (centres undefined)	i
O=C(NCC1CCN(C(=O)c2cccc([N+](=O)[O-])c2)CC1)c1cccc([N+](=O)[O-])c1	i
CC(C1CC2CCC1C2)N1CC(O)=C(c2nc3ccccc3[nH]2)C1=N (centres undefined)	i
COc1cc(-c2cc3nc(NCc4cccc(Cl)c4)ccn3n2)cc(OC)c1OC	14µM*
CCCNC(=O)C1(C)CCN(Cc2ccc(C(=O)OCC)cc2)C1 (centres undefined)	i
O=C(Nc1cccc(C(F)(F)F)c1)c1csc([C@@H]2C[C@H](O)[C@@H](CO)O2)n1	i
COc1cc(OC)cc(C(=O)OCc2ccc([N+](=O)[O-])cc2)c1	i
CSc1ncccc1C(=O)NCc1nnc2ccccn12	i
COC(=O)c1cc(Sc2cccc(Cl)c2Cl)ccn1	13µM*
COc1ccccc1C(=O)Nc1cccc(NC(=O)c2ccccc2C)c1	14µM*
COc1ccc(S(=O)(=O)N(C)C)cc1NC(=O)CN1C(=O)NC2(CCCC2)C1=O	i
O=C(O)c1nn(CCOc2cccc(Br)c2)c(=O)c2ccccc12	18µM*
CC1(C(=O)NCCc2c[nH]c3ccccc23)CCN1Cc1csc2ccccc12 (centres undefined)	i
Cc1cccc(-n2c(SCC(=O)N3CCC(C(=O)O)CC3)nc3ccccc3c2=O)c1C	i
SMILES	TDP-43 rescue
CN(C)C(=O)c1cn(-c2ccccc2)nc1-c1cccc([N+](=O)[O-])c1	i
Cc1ccc(C(=O)/C=C/NCc2ccc(F)cc2)cc1	i
O=C(Nc1ccc2nn(-c3ccc(Cl)cc3)nc2c1)c1cc2ccccc2o1	i
O=C(O)Cn1c2c(c3ccccc31)CSc1ccc(Cl)cc1-2	i
CC(=O)c1ccc(C(=O)N2CCc3c([nH]c4ccccc34)C2c2cccc(C)n2)s1 (centres undefined)	13µM*
O=C(COC(=O)CCc1ccccc1)NCc1ccc2c(c1)OCO2	i
COc1ccccc1-c1nnc(SCC(=O)N2CCCC2)o1	i
CC1(C(=O)NS(=O)(=O)c2ccc(F)cc2F)CCN1C(=O)c1ccccc1 (centres undefined)	i
CCOC(=O)C1(C)CCCN(C(=O)c2cc(OC)c(OC)c(OC)c2)C1 (centres undefined)	i
COc1ccc(Cl)cc1C(=O)OCC(=O)NC1CCCC(C)C1C (centres undefined)	18µM*
NC(c1ccccc1)c1csc(NC(=O)NCC2CCCCC2)n1 (centres undefined)	i
C/C(=N\NC(=O)c1nnn(-c2nonc2N)c1C(C)C)c1cc(C)sc1C	i
CC1CC1C(=O)Nc1nc(-c2cccs2)c(-c2cccs2)s1 (centres undefined)	11µM*
O=C(NCC1CCN(C(=O)c2c(F)c(F)c(F)c(F)c2F)CC1)c1c(F)c(F)c(F)c(F)c1F	18µM*
CCNC(=O)C1(C)CCN(C(=O)c2cc(F)ccc2C)C1 (centres undefined)	i
Cc1ccc(-c2noc(CN(C(=O)c3ccc4c(c3)OCO4)C(C)C)n2)cc1	i
CCn1c(CN2CCOCC2)nnc1SCC(=O)Nc1ccccc1Cl	i
Cc1ccc(F)cc1C(=O)N1CCCC(c2cc(C(=O)NCc3ccccc3)no2)C1 (centres undefined)	i
